Among all 190,000 compounds or so, about 4,100 (2.2%) were called active.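 The calls were made as follows: active = thallium flux slope and its plate-corrected score both differing from the plate sample mean at a set confidence after two filtering rounds, in either direction; inactive = the rest.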 Many of the other results were omitted from the sample, so actives are more common in it than they were.
biological target: Solute carrier family 12 member 5 (Homo sapiens) (UniProt Q9H2X9); assay: KCC2 cotransporter modulators, thallium flux, primary screen, cell-based, HEK293 KCC2, FluoZin-2 fluorescence, MLSMR (AID 1456); conditions: KCC2 cells, thallium flux FluoZin-2 fluorescence; at 10 µM;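 as to B-score of Tl+ flux slope (higher = more flux/activation; lower = inhibition): slope of fluorescence scaled to starting intensity during 10 to 20 s after thallium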
Sequence (Q9H2X9 whole entry, looked up): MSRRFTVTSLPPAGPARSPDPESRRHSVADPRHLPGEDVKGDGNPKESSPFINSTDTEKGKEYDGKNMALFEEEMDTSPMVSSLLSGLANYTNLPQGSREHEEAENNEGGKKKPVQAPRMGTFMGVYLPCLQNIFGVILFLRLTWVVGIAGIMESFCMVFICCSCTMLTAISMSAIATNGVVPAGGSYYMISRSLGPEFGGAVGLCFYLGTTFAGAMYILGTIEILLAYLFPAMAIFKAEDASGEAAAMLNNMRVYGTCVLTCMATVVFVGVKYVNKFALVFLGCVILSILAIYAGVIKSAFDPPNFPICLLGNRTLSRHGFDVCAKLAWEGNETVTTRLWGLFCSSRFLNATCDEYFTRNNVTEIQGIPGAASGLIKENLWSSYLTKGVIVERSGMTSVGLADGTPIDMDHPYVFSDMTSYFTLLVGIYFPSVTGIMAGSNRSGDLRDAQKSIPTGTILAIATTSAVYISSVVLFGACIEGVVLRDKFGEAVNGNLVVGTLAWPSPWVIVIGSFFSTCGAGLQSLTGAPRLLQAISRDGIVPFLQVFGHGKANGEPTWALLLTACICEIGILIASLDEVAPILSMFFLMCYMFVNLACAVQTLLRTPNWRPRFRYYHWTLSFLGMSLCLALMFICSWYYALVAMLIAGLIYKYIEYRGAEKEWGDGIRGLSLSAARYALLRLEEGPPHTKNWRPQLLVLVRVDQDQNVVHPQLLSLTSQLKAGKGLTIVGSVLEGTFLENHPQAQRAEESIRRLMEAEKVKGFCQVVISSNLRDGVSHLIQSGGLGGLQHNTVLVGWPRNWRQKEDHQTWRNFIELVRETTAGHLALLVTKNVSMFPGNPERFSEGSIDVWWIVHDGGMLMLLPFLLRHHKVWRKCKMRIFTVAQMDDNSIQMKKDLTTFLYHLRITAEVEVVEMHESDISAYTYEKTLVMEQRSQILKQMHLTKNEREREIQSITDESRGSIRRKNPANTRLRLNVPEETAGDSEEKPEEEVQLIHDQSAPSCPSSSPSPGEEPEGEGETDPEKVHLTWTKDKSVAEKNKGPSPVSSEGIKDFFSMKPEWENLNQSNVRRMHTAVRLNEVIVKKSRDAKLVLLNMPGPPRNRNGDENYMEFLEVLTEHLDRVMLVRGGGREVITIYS

| SMILES | B-score of Tl+ flux slope (higher = more flux/activation; lower = inhibition) |
| --- | --- |
| CCc1cc(-c2n[nH]c(=S)n2CC(C)C)cs1 | 8.35 (active) |
| N#C/C(=C\N1CCOCC1)S(=O)(=O)c1ccc(Cl)cc1 | -0.211 (inactive) |
| Cc1c(NC(=O)CSc2cccc3cccnc23)c(=O)n(-c2ccccc2)n1C | 4.92 (active) |
| CC(CNS(=O)(=O)c1ccc(Br)cc1)CN(C)C (stereo not given) | 0.781 (inactive) |
| CC(C)c1cc(CN2CCOCC2)cc(C(C)C)c1O | -0.911 (inactive) |
| CCOCC(=O)Nc1sc2c(c1C(=O)OCC)CCCC2 | 0.549 (inactive) |
| Cc1ccc(C)c(NC(=S)NNC(=O)c2csc(C)c2)c1 | 6.59 (active) |
| COc1ccc(CN2CCNC(=O)C2CC(=O)N(C)Cc2ccccn2)cc1OC (stereo not given) | -0.00917 (inactive) |
| Cc1ccc(-c2csc(NNC(=O)c3ccccc3)n2)cc1 | -5.47 (inactive) |
| CCC(C(=O)OCC(=O)Nc1ccc(C(=O)Nc2ccc(OC)cc2)cc1)c1ccccc1 (stereo not given) | -0.012 (inactive) |
| Cc1c(C)c(C)c2[nH]c(=S)[nH]c2c1C | 0.63 (inactive) |
| CCNC(=O)CCc1nc(-c2ccc(C)cc2)no1 | 0.371 (inactive) |
| NC(=O)c1c(Nc2nc3c(F)cccc3s2)sc2c1CCCC2 | -0.0899 (inactive) |
| Cc1cc(OCCCCOc2ccc(C#N)cc2)ccc1[N+](=O)[O-] | 2.16 (inactive) |
| Cc1cc(C)nc(SC(C)C(=O)N/N=C/c2cccs2)n1 (stereo not given) | 5.07 (active) |
| CCCCCCCC(=O)OC(CN1CCCCCC1)CN1CCCC1=O (stereo not given) | -0.767 (inactive) |
| O=C(Cc1ccccc1)Nc1c(Cl)ccc2nsnc12 | 0.0149 (inactive) |
| O=C(Nc1ccc2ccccc2c1)/C(=C\c1ccc2c(c1)OCO2)NC(=O)c1ccco1 | 0.0996 (inactive) |
| Cc1nc2ccccc2n1CC(=O)N/N=C/c1cccnc1 | 0.307 (inactive) |
| Cc1cc(C)cc(C(=O)NCC(=O)OCC(=O)N2CCCCC2)c1 | 1.11 (inactive) |
| COc1ccc(C(=O)N/N=C(\C)CC(=O)Nc2ccc(Cl)cn2)cc1 | -0.466 (inactive) |
| CCOC(=O)Cc1cc(=O)[nH]c(/N=C(\N)Nc2ccc(OC)cc2)n1 | -0.288 (inactive) |
| COc1ccc2c(c1)c1ncn(Cc3ccccn3)c(=O)c1n2C | -0.189 (inactive) |
| COC(=O)c1sc(NC(=S)NC(=O)c2ccc(C)cc2)nc1C | 33.9 (active) |
| CCOc1ccc(NC(=O)CN(C)CC(=O)Nc2cccc(Cl)c2C)cc1OCC | -5.58 (active) |

| SMILES | B-score of Tl+ flux slope (higher = more flux/activation; lower = inhibition) |
| --- | --- |
| CC[C@@H](C)[C@@H](C(=O)N1CCN(C(=O)OC(C)(C)C)CC1)n1cc(CCC(=O)O)nn1 | 3.74 (active) |
| CSc1ccc(CCNC(=O)C2CCN(c3nnc(-n4cccc4)s3)CC2)cc1 | 0.348 (inactive) |
| CN(C)c1cc(-c2ccc(F)cc2)oc(=O)c1Cl | 0.0271 (inactive) |
| CN(C)S(=O)(=O)c1ccc(Cl)c(NC(=O)COC(=O)CC(NC(N)=O)c2ccc(Cl)cc2)c1 (stereo not given) | -0.372 (inactive) |
| CN(c1ccccc1)c1ccc(/C=c2\s/c(=C(/C#N)C(=O)C(C)(C)C)n(Cc3ccco3)c2=O)cc1 | 0.174 (inactive) |
| O=C1C2C3C=CC(C3)C2C(=O)N1c1ccc(S(=O)(=O)Nc2nccs2)cc1 (stereo not given) | 0.592 (inactive) |
| Cc1cc(C)nc(SCc2cn3c(C)cc(C)nc3n2)n1 | -0.647 (inactive) |
| COc1cccc(NC(=S)NCc2ccccn2)c1 | -0.247 (inactive) |
| Cc1cccc(OCC(=O)Nc2ccccc2F)c1 | 0.917 (inactive) |
| Cc1cc(-c2n[nH]c(=S)n2/N=C/c2ccco2)n[nH]1 | -0.111 (inactive) |
| O=S(=O)(Nc1n[nH]c(C(F)(F)F)n1)c1ccccc1 | -2.65 (inactive) |
| O=C(Nc1ccc2oc(-c3ccc4ccccc4c3)nc2c1)c1cccs1 | 0.746 (inactive) |
| CCC1(C)Cc2c(sc3nc(SC)[nH]c(=O)c23)CO1 (stereo not given) | 0.823 (inactive) |
| COc1cccc(NC(=S)NC(=O)c2c(Cl)c(C)nn2C)c1 | 39.2 (active) |
| CC(C)CN(CC(C)C)CC(O)CN(c1ccccc1)S(=O)(=O)c1ccccc1[N+](=O)[O-] (stereo not given) | -2.39 (inactive) |
| O=C(CNC(=O)c1ccc(-c2ccccc2)cc1)OCc1ccc(Cl)cc1 | 0.889 (inactive) |
| CCn1cc(C(=O)NCCCN2CCCCCC2)c(=O)c2cc(S(=O)(=O)N3CCc4ccccc4C3)ccc21 | 0.575 (inactive) |
| S=c1[nH]nc(-c2ccco2)n1/N=C/c1ccc(Br)s1 | 12.6 (active) |
| CC1(C)Cc2ccccc2-c2nnc(-c3cccc(O)c3)n21 | -0.616 (inactive) |
| O=C(Nc1nncs1)c1ccccc1NS(=O)(=O)c1cccs1 | -1.71 (inactive) |
| COc1ccc(OCC(O)CNCCNc2nccc(C(F)(F)F)n2)cc1 (stereo not given) | 0.542 (inactive) |
| COc1cccc(CNC(=O)c2n[nH]c3ccccc23)c1 | -0.482 (inactive) |
| O=C(CC(c1ccccc1)c1cc(Cl)ccc1O)NCCN1CCOCC1 (stereo not given) | -0.0272 (inactive) |
| COc1cccc(NC(=O)CN(C)CC(=O)Nc2ccc3c(c2)CCC3)c1 | -0.353 (inactive) |
| CCOC(=O)C(=O)C1C(=O)Nc2ccccc21 (stereo not given) | inactive |

| SMILES | B-score of Tl+ flux slope (higher = more flux/activation; lower = inhibition) |
| --- | --- |
| Cc1cccc(C2C3=C(CCCC3=O)N=C3c4ccccc4C(=O)C32)c1 (stereo not given) | 1.41 (inactive) |
| NCCCCCC(=O)N/N=C/c1ccc2nccnc2c1 | 1.4 (inactive) |
| Oc1c(Cl)cc(Cl)c(Cl)c1Cc1c(O)c(Cl)cc(Cl)c1Cl | 19.9 (active) |
| S=C1Nc2cc(Cl)ccc2Sc2ccccc21 | 8.4 (active) |
| COc1ccc(C(=O)NC2(C(F)(F)F)NC(=O)N(CCCc3ccccc3)C2=O)c(OC)c1OC (stereo not given) | -3.82 (active) |
| Cc1ccc(C)c(NC(=O)CCC(=O)NNC(=O)c2cccs2)c1 | -1.3 (inactive) |
| Cc1ccc(NCc2n[nH]c(=S)n2-c2ccccc2)cc1Cl | 20.1 (active) |
| C/C(=N/NC(=S)Nc1ccccc1)c1ccc2c(c1)OCO2 | 17.1 (active) |
| O=C(c1cccc(C(=O)N2CCc3ccccc32)n1)N1CCc2ccccc21 | 0.134 (inactive) |
| CC(C)c1ccc2c(c1)c(SC(C)(C)C)c(CC(C)(C)C(=O)O)n2Cc1ccc(Cl)cc1 | 6.52 (active) |
| Cc1cccc(C)c1NC1=NC(=S)N(c2ccc(N(C)C)cc2)C1(C)C | 4.28 (active) |
| Cc1nc2ccccc2cc1C(=O)N/N=C/c1ccc([N+](=O)[O-])cc1 | -1.83 (inactive) |
| CCOc1ccccc1N1CN(Cc2ccccc2)CNC1=S | -0.426 (inactive) |
| Cc1nnc2n1N=C(c1ccc3c(c1)NC(=O)CO3)CS2 | -0.931 (inactive) |
| O=C(NNC(=O)C1C2CCC(C2)C1C(=O)O)c1ccc(Cl)cc1 (stereo not given) | -1.3 (inactive) |
| Cc1ccc(C(=O)N/N=C\c2cc(Br)c(Br)o2)cn1 | 1.86 (inactive) |
| COC(=O)c1ccccc1N=Nc1c(C)[nH][nH]c1=O | 0.855 (inactive) |
| Cc1ccc(NC(=S)NC2CCCC2)cc1 | -0.0505 (inactive) |
| CCc1ccc(-n2c(SCc3cc(=O)n4cc(Br)ccc4n3)nc3[nH]ncc3c2=O)cc1 | -1.01 (inactive) |
| O=C(N/N=C/c1coc2ccccc2c1=O)c1cc2ccccc2o1 | 5.52 (active) |
| COCCCNC(=S)NC(=O)c1ccccc1 | 1.23 (inactive) |
| Cc1cccc(C(=O)OCC(=O)NCC(C)C)c1O | -0.558 (inactive) |
| COC(=O)CSc1nc(C2CC2)nc2ccccc12 | -0.171 (inactive) |
| Cc1nnc(SC(C(=O)c2ccccc2)c2ccccc2)[nH]c1=O (stereo not given) | -0.235 (inactive) |
| Fc1ccc(COc2ccc(-c3nnco3)cc2)cc1 | -1.14 (inactive) |

| SMILES | B-score of Tl+ flux slope (higher = more flux/activation; lower = inhibition) |
| --- | --- |
| O=C(O)c1ccc(NC(=O)c2cn(-c3ccccc3)nc2-c2ccc(Cl)cc2)cc1 | -0.953 (inactive) |
| CC(=O)N1CCC(N(C(=O)Nc2ccc(Cl)cc2)C(C)C)CC1 | 0.402 (inactive) |
| CCN(CC(=O)Nc1ccc(S(=O)(=O)N2CCCC2)cc1)CC(=O)Nc1cccc(OC)c1 | -0.0112 (inactive) |
| Fc1ccccc1/C=N/n1c(-c2cccnc2)n[nH]c1=S | -0.286 (inactive) |
| Cc1ccc2c(c1)nnc1nnc(SCC(=O)O)n12 | -0.0291 (inactive) |
| FC(F)Oc1ccccc1NC(=S)Nc1cccc(Cl)c1Cl | 6.89 (active) |
| O=C(OCN1C(=O)c2ccccc2C1=O)/C(=C\c1ccco1)NC(=O)c1ccccc1 | 0.982 (inactive) |
| CCN(CC)CCn1c(=S)[nH]c2ncccc2c1=O | 0.847 (inactive) |
| O=C(N/N=C/c1ccc(Br)o1)c1cncc(Br)c1 | 7.4 (active) |
| Cc1ccc(-c2n[nH]c(=S)n2/N=C/c2cc3c(cc2[N+](=O)[O-])OCO3)cc1 | 0.106 (inactive) |
| CCOCCn1c(-c2ccccc2)nc2ccccc21 | 0.025 (inactive) |
| O=C(Nc1ccc(C(=O)O)cc1)/C(=C/c1ccc([N+](=O)[O-])cc1)NC(=O)c1ccccc1 | -0.11 (inactive) |
| CC(C)N1CCC(=NNc2ccc([N+](=O)[O-])cc2S(=O)(=O)N2CCOCC2)CC1 | 0.0282 (inactive) |
| O=C1CC(c2cccc(F)c2)C2=C(CCCC2=O)N1 (stereo not given) | -0.124 (inactive) |
| S=c1[nH]nc(COc2ccccc2)n1-c1ccccc1 | 0.195 (inactive) |
| O=C1/C(=C/c2cccs2)SC(=S)N1C1CCS(=O)(=O)C1 (stereo not given) | -0.225 (inactive) |
| CC(Sc1nc2ccccc2c(=O)n1Cc1ccco1)C(=O)c1ccccc1 (stereo not given) | -0.121 (inactive) |
| CN(C)c1ccc(/C=C2\NC(=S)N(Cc3ccccc3)C2=O)cc1 | 2.56 (inactive) |
| O=C1COc2ccc(C(=O)COC(=O)c3cccnc3Cl)cc2N1 | -0.384 (inactive) |
| CCc1nc(NCCO)c(C#N)c2c1CCCC2 | -0.68 (inactive) |
| c1ccc(-c2nnc(SCc3nc4ccccc4[nH]3)o2)cc1 | -1.33 (inactive) |
| CC(C)Cc1nc(Cl)c(C#N)c2c1CCC2 | -0.778 (inactive) |
| CCn1c(=O)cc(O)c2ccccc21 | 0.265 (inactive) |
| COc1ccc(Cl)cc1NC(=O)CCN1CCOCC1 | -0.478 (inactive) |
| COc1ccc(-c2cn(-c3ccc(OC)cc3)c(=S)[nH]2)cc1 | 8.53 (active) |

Source: PubChem BioAssay AID1456 (Vanderbilt High Throughput Screening Facility, 2008)
